Screening data as filed in PubChem BioAssay.
TbPYK inhibitor: blocks Trypanosoma brucei pyruvate kinase; Q57TT1; TbPYK enzyme, Kinase-Glo Plus ATP luminescence, 45 min; Potency, µM (doses to about 76.8 µM), without a hit: at the highest dose activity, negative = inhibition, hits mostly inhibitors; 410,000 tested, 0.12% active; note: potency is the fitted concentration of half-maximal effect; % is set by controls: 0 for no effect and ±100 for the full control effect; nearly all actives have a fitted effect of over 50% in size
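ADP (130 uM final) triggers the TbPYK reaction after compound addition; incubation is 45 min at room temperature. Kinase-Glo Plus is then added and luminescence imaged. Normalized data are fitted to concentration-effect curves.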
Shiga toxin inh: inhibitors of Shiga toxin in Vero cells. Vero cells, Shiga toxin protein synthesis inhibition reporter. inhibition, % at 38.7 µM. 290,000 tested, 9.2% active. AID 2315; in the data active = inhibition mostly above about 28%, no sharp cut-off; inactive = mostly below about 43%; note: 0% is about no effect
Giardia FBPA inh: inhibitors of Giardia lamblia fructose-1,6-bisphosphate aldolase | A8B2U2 | Potency, µM (top dose mostly 59.6 µM), inactives show top-dose activity, negative = inhibition, most hits filed as inhibitors | 290,000 tested, 0.71% active | purified Giardia FBPA; note: potency is the fitted concentration of half-maximal effect; % is set by controls: 0 for no effect and ±100 for the full control effect; nearly all actives have a fitted effect of over 55% in size
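Giardia FBPA (40 nM reagent) was preincubated 10 min at RT with compound (up to 57.5 uM final), then substrate plus GAPDH/TPI/NAD/arsenate coupling system with diaphorase/resazurin was added; resorufin fluorescence (525/598 nm) was read after 20 min.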
LmPK inhibitor: inhibitors of Leishmania mexicana pyruvate kinase; AID 1721; Potency, µM (series often up to 57.5 µM), inactives show top-dose activity change, negative = inhibition, actives largely listed as inhibitors; purified LmPK, Kinase-Glo ATP luminescence, 1 h; 290,000 tested, 0.37% active; note: potency is the fitted concentration of half-maximal effect; % is set by controls: 0 for no effect and ±100 for the full control effect
Target sequence (Q27686 whole entry, looked up): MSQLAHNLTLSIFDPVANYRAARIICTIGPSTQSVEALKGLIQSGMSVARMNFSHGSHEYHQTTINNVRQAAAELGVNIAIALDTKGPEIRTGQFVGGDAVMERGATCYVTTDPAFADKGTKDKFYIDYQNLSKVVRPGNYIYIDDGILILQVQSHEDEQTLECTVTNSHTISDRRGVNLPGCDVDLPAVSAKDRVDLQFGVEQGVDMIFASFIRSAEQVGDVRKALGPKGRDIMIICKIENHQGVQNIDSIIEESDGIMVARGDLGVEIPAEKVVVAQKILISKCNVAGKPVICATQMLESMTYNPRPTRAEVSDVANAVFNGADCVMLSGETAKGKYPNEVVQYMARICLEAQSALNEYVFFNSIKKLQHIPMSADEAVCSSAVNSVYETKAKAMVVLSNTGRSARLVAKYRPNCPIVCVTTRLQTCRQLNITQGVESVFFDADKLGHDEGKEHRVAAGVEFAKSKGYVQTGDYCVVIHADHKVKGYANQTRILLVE
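Screened at intermediate enzyme activity to detect both inhibitors and activators: LmPK at 0.1 nM, with a 0.5 nM enzyme column as activation reference. PEP 0.5 mM, ADP 0.1 mM; ATP detected by luminescence after 1 h.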
RE007 growth inh: less growth of the S. pombe RE007 Vpr strain. S. pombe RE007 Vpr strain, BacTiter-Glo ATP luminescence, 24 h. Potency, µM (series often up to 92.2 µM), for inactives: at the top dose activity change, negative = less growth, hits mostly inhibitors. 360,000 tested, 0.21% active; active = well fitted falling curve with a large enough effect; inconclusive = small, poorly fitted or top-dose-only effect; inactive = no such curve, though single readings can be large or run the other way; note: potency is the fitted concentration of half-maximal effect; % is set by controls: 0 for no effect and ±100 for the full control effect; nearly all actives have a fitted effect of over 50% in size
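Fission yeast RE007 carrying one integrated HIV-1 vpr copy, seeded at OD 0.01 in PMG+AL medium with 23 nL pinned compound. Grown 24 h at 30 degrees; viability read by BacTiter-Glo luminescence after 5 min.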
CHX counter: counter-screen hit for Shiga toxin inhibitors, cycloheximide; cell reporter, cycloheximide protein synthesis inhibition counterscreen; max response, %; 300,000 tested, 12% active; in the data active = max response mostly above about 13%, no sharp cut-off; inactive = mostly below about 14%; note: read at 38.3 µM for the half of the compounds with a filed dose; 0% is about no effect
An asterisk follows results filed as active; [ ] = remark or other dose. The full list was thinned out, with hits kept by preference. Unless noted, calls come from the whole dose curve; as a rule, active = well fitted curve in the direction sought with a large enough effect; inconclusive = small, poorly fitted or top-dose-only effect, or another doubt; inactive = no such curve, though single readings can be large; an effect the other way counts as inactive or inconclusive.

COc1ccc(CCCc2nnc(SCC(=O)NN)o2)c(C)c1 was read as TbPYK inhibitor 1%, Shiga toxin inh -7, Giardia FBPA inh 2%, LmPK inhibitor 5%, RE007 growth inh -2% and CHX counter -2.
Screening Cc1ccc(NC(=O)C2CCCN(S(=O)(=O)c3c(C)n[nH]c3C)C2)c(C)c1 (stereo not drawn) returned TbPYK inhibitor 0%.
Screening O=C(CSc1ccc(F)cc1)Nc1ccc(C2SCCS2)cc1 returned TbPYK inhibitor 2%, Shiga toxin inh 85*, Giardia FBPA inh 1%, LmPK inhibitor 4%, RE007 growth inh 3% and CHX counter 35*.
`CS(=O)(=O)Cc1ccc(C(=O)N(CCc2ccccc2)Cc2ccccc2)cc1` gave TbPYK inhibitor 6%, Shiga toxin inh 11, LmPK inhibitor 2%, RE007 growth inh 5% and CHX counter -2.
Screening CC(C)Cn1c(-c2ccc(Br)o2)n[nH]c1=S returned TbPYK inhibitor 4µM*, Shiga toxin inh -5, Giardia FBPA inh 8%, LmPK inhibitor inconclusive, RE007 growth inh -2% and CHX counter -2.
Screening CC(=O)OCC(NC(=O)C(Cc1ccccc1)NC(=O)OC(C)(C)C)C1OC(n2cc(C)c(=O)[nH]c2=O)C(OC(C)=O)C1OC(C)=O (stereo not drawn) returned Shiga toxin inh -14, Giardia FBPA inh 4% and CHX counter 11.
`Cc1ccc2nc(/C(C#N)=C/c3cccc(Br)c3)[nH]c2c1` gave TbPYK inhibitor -1%.
Screening CSc1cccc(NC(=O)/C=C/c2ccccc2)c1 returned TbPYK inhibitor -6%, Shiga toxin inh 71*, Giardia FBPA inh -14%, LmPK inhibitor 3%, RE007 growth inh inconclusive and CHX counter 36*.
`CC(=O)N1CCc2cc(S(=O)(=O)NCCC(=O)Nc3ccc4c(c3)OCCO4)ccc21` gave TbPYK inhibitor -6%, Shiga toxin inh 66, Giardia FBPA inh -2%, LmPK inhibitor -23%, RE007 growth inh 1% and CHX counter 30*.
Screening CN(C)CCCN(C(=O)c1ccc(S(=O)(=O)N2CCc3ccccc3C2)cc1)c1nc2c(F)cccc2s1 returned TbPYK inhibitor 0%, Shiga toxin inh -6, Giardia FBPA inh -23%, LmPK inhibitor -3%, RE007 growth inh -6% and CHX counter 32*.
N/C(Cc1ccc([N+](=O)[O-])cc1)=N\OC(=O)c1ccccc1F was read as TbPYK inhibitor -1%, Shiga toxin inh 38*, Giardia FBPA inh -2%, LmPK inhibitor 9%, RE007 growth inh -10% and CHX counter 18*.
`Cc1ccc2oc(/N=C(\N)NC(=O)C3CC3)nc2c1` gave TbPYK inhibitor 5%, Shiga toxin inh 65*, Giardia FBPA inh 0%, LmPK inhibitor 0%, RE007 growth inh -8% and CHX counter 55*.
`COc1ccc(C(=O)n2nc(-c3ccc(Cl)cc3)nc2NCc2ccco2)cc1` gave TbPYK inhibitor 5%.
`COc1ccc2c(c1)sc1ncc(C(=O)NCc3cccc(C)c3)c(=O)n12` gave TbPYK inhibitor 0%.
`Cc1sc(NC(=O)c2cccs2)c(C(N)=O)c1C` gave TbPYK inhibitor -1%, Shiga toxin inh 62, Giardia FBPA inh -6%, LmPK inhibitor -8%, RE007 growth inh -5% and CHX counter 40*.
For CC(=O)C(O)C(c1ccccc1)c1c(O)c2ccccc2oc1=O (stereo not drawn) the results were Shiga toxin inh -5, Giardia FBPA inh 12% and CHX counter -9.
For COC(=O)[C@@H](Cc1c[nH]c2ccccc12)NCc1cccc(B(O)O)c1 the results were TbPYK inhibitor 2% and RE007 growth inh -20%.
For O=C(/C=C/c1c(Cl)cccc1Cl)Nc1ccncc1 the results were TbPYK inhibitor 9%, Shiga toxin inh 36, Giardia FBPA inh 0%, LmPK inhibitor 11%, RE007 growth inh inconclusive and CHX counter 13*.
Screening COc1ccc(-c2nc(SCC(=O)NCC3CCCO3)c(-c3ccc(Cl)cc3)[nH]2)cc1 (stereo not drawn) returned TbPYK inhibitor -1%.
Screening COc1ccc(NC(=O)Nc2cccs2)cc1Cl returned TbPYK inhibitor -12%, Shiga toxin inh active, Giardia FBPA inh -13%, LmPK inhibitor -1%, RE007 growth inh 15% and CHX counter 39*.
Cc1cc(=O)oc2cc(OCC(=O)c3ccccc3)ccc12 was read as TbPYK inhibitor -4%, Shiga toxin inh 20, Giardia FBPA inh 5%, LmPK inhibitor 0%, RE007 growth inh 17% and CHX counter 17*.
COc1ccccc1/C=C/C(=O)c1cc(Br)ccc1OC(=O)c1ccco1 was read as TbPYK inhibitor 4% and RE007 growth inh -4%.
Screening CCOC(=O)NC1(NCC(C)C)Oc2ccccc2O1 returned TbPYK inhibitor -14%, Shiga toxin inh -8, Giardia FBPA inh inconclusive, LmPK inhibitor -2%, RE007 growth inh -1% and CHX counter 6.
Screening Cc1cc(C)c2nc(N)sc2c1 returned TbPYK inhibitor -12%, Shiga toxin inh 30, Giardia FBPA inh 6%, LmPK inhibitor 3%, RE007 growth inh -27% and CHX counter 34*.
Screening O=C(O)c1ccc(Nc2nc(-c3cccnc3)cs2)cc1O returned TbPYK inhibitor 0%, Shiga toxin inh 17, Giardia FBPA inh -3%, LmPK inhibitor 1%, RE007 growth inh 5% and CHX counter 7.
`Cc1cc(C(=O)CSc2nnnn2-c2ccccc2)c(C)n1CC1CCCO1` (stereo not drawn) gave TbPYK inhibitor -4%, Shiga toxin inh 49*, Giardia FBPA inh -2%, LmPK inhibitor 1%, RE007 growth inh -9% and CHX counter 58*.
O=C(NCCc1ccc(O)c(O)c1)C1COc2ccccc2O1 (stereo not drawn) was read as TbPYK inhibitor inconclusive, Shiga toxin inh 16, Giardia FBPA inh -15%, LmPK inhibitor 3%, RE007 growth inh -4% and CHX counter 20.
O=C(CSc1nc2ncccc2[nH]1)NC1CCCC1 was read as TbPYK inhibitor -9%, Shiga toxin inh -2, Giardia FBPA inh inconclusive, LmPK inhibitor -3%, RE007 growth inh 10% and CHX counter -2.
For O=C1NC(=Nc2ccccc2)S/C1=C/c1cccs1 the results were TbPYK inhibitor 3%, Shiga toxin inh 69*, Giardia FBPA inh 4%, LmPK inhibitor 6%[11.5 µM], RE007 growth inh 2% and CHX counter 41*.
